Results published in ChEMBL document CHEMBL1961873, “Compounds: GSK PKIS; Assays: Nanosyn kinase panel” (2012).

biological target: Tyrosine-protein kinase BTK (Homo sapiens) (UniProt Q06187); conditions: at 1 µM;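 note: values are mean percent inhibition of BTK across replicate measurements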
Sequence (Q06187 whole entry): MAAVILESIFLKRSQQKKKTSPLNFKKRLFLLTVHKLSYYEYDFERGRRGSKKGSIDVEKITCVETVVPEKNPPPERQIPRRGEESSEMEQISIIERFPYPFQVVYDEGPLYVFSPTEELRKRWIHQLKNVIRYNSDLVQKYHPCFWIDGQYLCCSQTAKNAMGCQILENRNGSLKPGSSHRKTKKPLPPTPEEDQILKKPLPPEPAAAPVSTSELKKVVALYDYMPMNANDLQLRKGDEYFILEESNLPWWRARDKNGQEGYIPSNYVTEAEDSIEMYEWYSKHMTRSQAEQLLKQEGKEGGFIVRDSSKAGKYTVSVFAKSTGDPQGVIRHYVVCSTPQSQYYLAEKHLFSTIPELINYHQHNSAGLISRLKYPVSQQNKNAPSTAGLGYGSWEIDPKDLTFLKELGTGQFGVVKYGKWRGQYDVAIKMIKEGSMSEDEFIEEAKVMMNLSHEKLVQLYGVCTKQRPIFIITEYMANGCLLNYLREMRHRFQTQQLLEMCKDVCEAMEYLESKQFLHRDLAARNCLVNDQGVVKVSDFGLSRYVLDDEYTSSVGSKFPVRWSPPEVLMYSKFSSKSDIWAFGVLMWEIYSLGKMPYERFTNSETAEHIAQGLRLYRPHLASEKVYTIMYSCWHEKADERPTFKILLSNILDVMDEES

Row | Structure (SMILES) | inhibition [%]
1 | NS(=O)(=O)c1ccc(Nc2ncc(-c3ccccc3)o2)cc1 | 1.06
2 | CCN(CC)S(=O)(=O)c1ccc(OC)c(Nc2ncc(-c3ccccc3)o2)c1 | 3.38
3 | CC(=O)NCc1cccc(C#Cc2cncnc2Nc2ccc(OCc3cccc(F)c3)c(Cl)c2)c1 | -0.78
4 | COc1ccc(-c2oc3ncnc(N)c3c2-c2ccc(NC(=O)Nc3cc(C(F)(F)F)ccc3F)cc2)cc1 | 13.3
5 | CCn1cc(-c2ccnc3[nH]ccc23)c(-c2cccc(NC(=O)Nc3ccc(OCc4ccccc4)cc3)c2)n1 | 3.3

biological target: Tyrosine-protein kinase CSK (Homo sapiens) (UniProt P41240); conditions: at 0.1 µM
Sequence (P41240 2-450 limits assumed): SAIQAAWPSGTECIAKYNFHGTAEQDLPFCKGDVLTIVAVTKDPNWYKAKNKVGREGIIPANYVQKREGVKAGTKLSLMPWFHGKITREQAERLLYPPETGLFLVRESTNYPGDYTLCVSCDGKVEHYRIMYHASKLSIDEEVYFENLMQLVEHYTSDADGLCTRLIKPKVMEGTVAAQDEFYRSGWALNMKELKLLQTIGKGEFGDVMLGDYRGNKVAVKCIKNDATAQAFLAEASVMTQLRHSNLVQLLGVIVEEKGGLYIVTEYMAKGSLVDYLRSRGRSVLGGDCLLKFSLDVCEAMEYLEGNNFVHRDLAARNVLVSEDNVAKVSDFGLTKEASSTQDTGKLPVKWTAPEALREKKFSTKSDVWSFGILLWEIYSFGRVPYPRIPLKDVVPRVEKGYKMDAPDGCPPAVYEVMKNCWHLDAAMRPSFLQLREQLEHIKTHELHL

Row | Structure (SMILES) | inhibition [%]
6 | O=C(Nc1n[nH]c2cc(-c3ccc(F)cc3)ccc12)C1CC1 | 3.39
7 | CNC(=O)c1cccc(C#Cc2cncnc2Nc2ccc(OCc3cccc(F)c3)c(Cl)c2)c1 | 1.96
8 | COc1cccc(-c2c[nH]c3c(N/N=C/c4ccncc4)ncnc23)c1 | 4.78
9 | CCn1c(-c2nonc2N)nc2cnc(Oc3cccc(NC(=O)c4ccc(N(C)C)cc4)c3)cc21 | 2.19
10 | COc1ccc(-c2cc3c(N)ncnc3o2)cc1 | -1.51
11 | c1ccc(-c2nc3n(c2-c2ccc4c(c2)OCO4)CCC3)nc1 | 1.01
12 | FC(F)(F)c1cccc(-c2nn3ncccc3c2-c2ccnc(Nc3ccc4c(c3)OCCO4)n2)c1 | 5.73
13 | CC(C)COC(=O)c1ccc2c(c1)/C(=C/Nc1ccc(S(N)(=O)=O)cc1)C(=O)N2 | -2.24
14 | COc1ccc(-c2nn3ncccc3c2-c2ccnc(Nc3ccc4c(c3)OCCO4)n2)cc1 | -0.27
15 | CN1CCC(n2cnc(-c3ccc(F)cc3)c2-c2ccnc(N)n2)CC1 | 7.73
16 | N#Cc1c(NC(=O)c2ccc(F)cc2)sc2c1CCCC2 | 1.81
17 | COC(=O)Nc1nc2ccc(S(=O)(=O)c3ccc(NC(=O)Nc4cc(C(F)(F)F)ccc4F)cc3)cc2[nH]1 | 2.8
18 | NS(=O)(=O)c1ccc(N/N=C2\C(=O)Nc3ccc4ncccc4c32)cc1 | 1.66
19 | [O-][S+]1CCN(Cc2ccc(-c3ccc4ncnc(Nc5ccc(OCc6cccc(F)c6)c(Cl)c5)c4c3)o2)CC1 | 6.74
20 | Cc1cccc2c1NC(=O)/C2=N\Nc1ccc(S(N)(=O)=O)cc1 | 3.78
21 | CS(=O)(=O)CCNCc1ccc(-c2ccc3ncnc(Nc4ccc(OCc5ccccc5)c(C(F)(F)F)c4)c3c2)o1 | 0.54
22 | CC(=O)Nc1cccc(C#Cc2cncnc2Nc2ccc(OCc3cccc(F)c3)c(Cl)c2)c1 | 5.08

Row | Structure (SMILES) | inhibition [%]
23 | Nc1nc(-c2cccc(Cl)c2)c(-c2ccc3ncccc3n2)s1 | 5.57
24 | CNC(=O)c1cncc(/C=C/c2ccccc2Cl)c1 | 0.04
25 | CCn1c(-c2nonc2N)nc2c(C#CC(C)(C)O)ncc(OC3CCNCC3)c21 | 3.49
26 | CCn1c(-c2nonc2N)nc2ccccc21 | 2.25
27 | Cc1ccc(O)cc1Nc1ccnc2cc(-c3ccccn3)ccc12 | 14.5
28 | Nc1ncc(-c2cccc(S(N)(=O)=O)c2)c2scc(-c3ccc(F)c(Cl)c3)c12 | 23.1
29 | COc1cc2c(cc1Nc1nc(Nc3ccsc3C(N)=O)c3cc[nH]c3n1)N(C(=O)CN(C)C)CCC2(C)C | 2.59
30 | COc1ccc2[nH]c3c4[nH]c5ccc(OC)cc5c4c4c(c3c2c1)C(=O)NC4=O | 4.3
31 | Fc1ccc(-c2nn3ccccc3c2-c2ccncc2)cc1 | -0.04
32 | COc1ccc(-c2cc(-c3c[nH]nc3-c3ccccn3)ccn2)cc1 | 7.77
33 | c1cc(-c2cnn3nc(N4CCOCC4)ccc23)nc(NC2CC2)n1 | 10.8
34 | NS(=O)(=O)c1ccc(Nc2ncc(-c3ccccc3)o2)cc1 | 6.51
35 | CCN(CC)S(=O)(=O)c1ccc(OC)c(Nc2ncc(-c3ccccc3)o2)c1 | 1.59
36 | CC(=O)NCc1cccc(C#Cc2cncnc2Nc2ccc(OCc3cccc(F)c3)c(Cl)c2)c1 | -0.86
37 | COc1ccc(-c2oc3ncnc(N)c3c2-c2ccc(NC(=O)Nc3cc(C(F)(F)F)ccc3F)cc2)cc1 | 10.9
38 | CCn1cc(-c2ccnc3[nH]ccc23)c(-c2cccc(NC(=O)Nc3ccc(OCc4ccccc4)cc3)c2)n1 | -0.47

biological target: Tyrosine-protein kinase CSK (Homo sapiens) (UniProt P41240); conditions: at 1 µM

Row | Structure (SMILES) | inhibition [%]
39 | O=C(Nc1n[nH]c2cc(-c3ccc(F)cc3)ccc12)C1CC1 | 5.61
40 | CNC(=O)c1cccc(C#Cc2cncnc2Nc2ccc(OCc3cccc(F)c3)c(Cl)c2)c1 | 3.24
41 | COc1cccc(-c2c[nH]c3c(N/N=C/c4ccncc4)ncnc23)c1 | 17.3
42 | CCn1c(-c2nonc2N)nc2cnc(Oc3cccc(NC(=O)c4ccc(N(C)C)cc4)c3)cc21 | -0.54
43 | COc1ccc(-c2cc3c(N)ncnc3o2)cc1 | -0.98
44 | c1ccc(-c2nc3n(c2-c2ccc4c(c2)OCO4)CCC3)nc1 | 1.76
45 | FC(F)(F)c1cccc(-c2nn3ncccc3c2-c2ccnc(Nc3ccc4c(c3)OCCO4)n2)c1 | 4.25
46 | CC(C)COC(=O)c1ccc2c(c1)/C(=C/Nc1ccc(S(N)(=O)=O)cc1)C(=O)N2 | -1.85
47 | COc1ccc(-c2nn3ncccc3c2-c2ccnc(Nc3ccc4c(c3)OCCO4)n2)cc1 | 2.25
48 | CN1CCC(n2cnc(-c3ccc(F)cc3)c2-c2ccnc(N)n2)CC1 | 1.95
49 | N#Cc1c(NC(=O)c2ccc(F)cc2)sc2c1CCCC2 | 0.65
50 | COC(=O)Nc1nc2ccc(S(=O)(=O)c3ccc(NC(=O)Nc4cc(C(F)(F)F)ccc4F)cc3)cc2[nH]1 | -1.83
51 | NS(=O)(=O)c1ccc(N/N=C2\C(=O)Nc3ccc4ncccc4c32)cc1 | 9.03
52 | [O-][S+]1CCN(Cc2ccc(-c3ccc4ncnc(Nc5ccc(OCc6cccc(F)c6)c(Cl)c5)c4c3)o2)CC1 | 5.15
53 | Cc1cccc2c1NC(=O)/C2=N\Nc1ccc(S(N)(=O)=O)cc1 | 4.79
54 | CS(=O)(=O)CCNCc1ccc(-c2ccc3ncnc(Nc4ccc(OCc5ccccc5)c(C(F)(F)F)c4)c3c2)o1 | 3.7
55 | CC(=O)Nc1cccc(C#Cc2cncnc2Nc2ccc(OCc3cccc(F)c3)c(Cl)c2)c1 | -1.85

Row | Structure (SMILES) | inhibition [%]
56 | Nc1nc(-c2cccc(Cl)c2)c(-c2ccc3ncccc3n2)s1 | 6.75
57 | CNC(=O)c1cncc(/C=C/c2ccccc2Cl)c1 | 6
58 | CCn1c(-c2nonc2N)nc2c(C#CC(C)(C)O)ncc(OC3CCNCC3)c21 | 1.26
59 | CCn1c(-c2nonc2N)nc2ccccc21 | -0.41
60 | Cc1ccc(O)cc1Nc1ccnc2cc(-c3ccccn3)ccc12 | 57.1
61 | Nc1ncc(-c2cccc(S(N)(=O)=O)c2)c2scc(-c3ccc(F)c(Cl)c3)c12 | 73.3
62 | COc1cc2c(cc1Nc1nc(Nc3ccsc3C(N)=O)c3cc[nH]c3n1)N(C(=O)CN(C)C)CCC2(C)C | 0.65
63 | COc1ccc2[nH]c3c4[nH]c5ccc(OC)cc5c4c4c(c3c2c1)C(=O)NC4=O | 9.75
64 | Fc1ccc(-c2nn3ccccc3c2-c2ccncc2)cc1 | 2.22
65 | COc1ccc(-c2cc(-c3c[nH]nc3-c3ccccn3)ccn2)cc1 | 10.3
66 | c1cc(-c2cnn3nc(N4CCOCC4)ccc23)nc(NC2CC2)n1 | 5.31
67 | NS(=O)(=O)c1ccc(Nc2ncc(-c3ccccc3)o2)cc1 | 5.89
68 | CCN(CC)S(=O)(=O)c1ccc(OC)c(Nc2ncc(-c3ccccc3)o2)c1 | 5.35
69 | CC(=O)NCc1cccc(C#Cc2cncnc2Nc2ccc(OCc3cccc(F)c3)c(Cl)c2)c1 | -2.55
70 | COc1ccc(-c2oc3ncnc(N)c3c2-c2ccc(NC(=O)Nc3cc(C(F)(F)F)ccc3F)cc2)cc1 | 61
71 | CCn1cc(-c2ccnc3[nH]ccc23)c(-c2cccc(NC(=O)Nc3ccc(OCc4ccccc4)cc3)c2)n1 | 2.9
